Inconclusive results are not listed. Calls of active or inactive are those of the source. Unless noted, calls come from the whole dose curve; as a rule, active = well fitted curve in the direction sought with a large enough effect; inconclusive = small, poorly fitted or top-dose-only effect, or another doubt; inactive = no such curve, though single readings can be large; an effect the other way counts as inactive or inconclusive.

Experiment [1] is described as follows: Counterscreen for APE1 Inhibitors: Fluorescent Dye Displacement Validation Assay (AID 1707). Summed up: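 ThO 250 nM + dsDNA 50 nM (THF abasic site, 5'-TAMRA), Tris-HCl pH7.5/50mM NaCl/2 mM MgCl2/0.01% Tween-20; compounds pin-transferred; ex 480/em 540 nm endpoint. Neutral = no compound; no-DNA ThO wells = negative control.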
Background: Counterscreens check selectivity or assay interference.

Experiment [2] has as its target Endonuclease 4 (Escherichia coli (strain K12)) (UniProt P0A6C1). The experiment can be described thus: Counterscreen for APE1 Inhibitors: qHTS Validation Assay for Inhibitors of Endonuclease IV (AID 1708). Summed up: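 E. coli EndoIV at 2 nM final, preincubated 15 min at room temperature with compound, then 50 nM TAMRA/BHQ-2 THF abasic-site duplex added. Buffer: 50 mM Tris-HCl pH 7.5, 50 mM NaCl, 2 mM MgCl2, 1 mM DTT, 0.01% Tween-20. Kinetic fluorescence increase, third minus first read.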

Experiment [3] can be described thus: qHTS for differential inhibitors of proliferation of Plasmodium falciparum line 7G8 (AID 1815).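 Note: parasite growth measured after three days of incubation.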 Note: potency is the fitted concentration of half-maximal effect.
The nature of experiment [4]: qHTS for differential inhibitors of proliferation of Plasmodium falciparum line GB4 (AID 1816).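 Note: parasite growth measured after 72 h incubation.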 Note: potency is the fitted concentration of half-maximal effect. To be noted: Potency: Plasmodium falciparum GB4 proliferation inhibition.
Experiment [5] is described as follows: qHTS for differential inhibitors of proliferation of Plasmodium falciparum line D10 (AID 1877).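 Note: parasites grown with compound for 72 h before DNA staining.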 Note: potency is the fitted concentration of half-maximal effect. For orientation: Quantitative high-throughput screening tests each substance at several concentrations.
The nature of experiment [6]: qHTS for differential inhibitors of proliferation of Plasmodium falciparum line W2 (AID 1883).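 Note: parasites grown with compound for 72 h before lysis and staining.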 Note: potency is the fitted concentration of half-maximal effect. To be noted: Potency: Plasmodium falciparum W2 proliferation inhibition.
Experiment [7] has as its target Ferritin light chain (Equus caballus) (UniProt P02791). As to the kind of experiment: qHTS Validation Assay for Identification of Novel General Anesthetics (AID 2323). Note: series mostly up to about 77 µM. A digest of the protocol: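 Competitive displacement of profluorescent 1-aminoanthracene (1-AMA, 50% saturated solution in PBS) from 10 uM horse-spleen apoferritin. Compounds incubated 10 min at room temperature; fluorescence read at 380 nm excitation/535 nm emission, normalized to free 1-AMA and complex, fitted with four-parameter Hill equation.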

Experiment [8] has as its target ATP-dependent DNA helicase Q1 (Homo sapiens) (UniProt P46063). The experiment can be described thus: qHTS Validation Assay for Inhibitors of RecQ-Like Dna Helicase 1 (RECQ1) (AID 2353). Summed up:
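50 nM RECQ1T1 preincubated 15 min with compound in Tris pH 8.0 buffer with MgCl2, DTT, Tween-20 and 2.5 ug/ml poly(dI-dC); started with 200 nM TAMRA/BHQ-2 forked duplex and 2 mM ATP. Unwinding read as fluorescence (525/598 nm), two reads 2 h apart.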

The nature of experiment [9]: Cytometric Cell-Based qHTS for Inhibitors of the mTORC1 Signaling Pathway in MEF (Tsc2-/-, p53-/-) Cells (AID 2660).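 Note: percent of cells above a phospho-rpS6 to PI ratio cutoff in each well; series mostly up to about 38 µM.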 Summed up: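 Percent of cells positive for normalized phospho-S6 staining is reported, with the cutoff set from rapamycin (7.5 nM) versus DMSO wells. Tsc2-/-, p53-/- MEFs received compound for 24 hrs.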
Experiment [10] is described as follows: High Content Imaging Cell-Based qHTS for Inhibitors of the mTORC1 Signaling Pathway in MEF (Tsc2-/-, p53-/-) Cells (AID 2666). Summed up: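 Phospho-rpS6 (Ser235/236) immunofluorescence, normalized and scored as % positive cells using rapamycin and DMSO controls, was read in empty-vector Tsc2-/-, p53-/- MEFs after 24 h compound exposure at 37 C; propidium iodide counted cells.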

A short description of experiment [11]: High Content Imaging Cell-Based qHTS for Inhibitors of the mTORC1 Signaling Pathway in MEF Cells (AID 2667).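 Note: Tsc2-/- p53-/- MEFs stably re-expressing wild-type Tsc2 exposed 24 h; series mostly up to about 38 µM.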 A digest of the protocol: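 WT MEFs (Tsc2-/-, p53-/- re-expressing Tsc2), in DMEM + 10% FBS, were treated with compound for 24 h at 37 C. Cells were then fixed and stained for phospho-rpS6 Ser235/236 with propidium iodide as cell count. Values are % positive cells, with thresholds set against rapamycin-treated cells.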

The nature of experiment [12]: Cytometry Cell-Based qHTS for Inhibitors of the mTORC1 Signaling Pathway in MEF cells (AID 2668).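 Note: Tsc2-/- p53-/- mouse embryonic fibroblasts stably re-expressing wild-type Tsc2; percent cells positive for phospho-rpS6 Ser235/236 relative to propidium iodide stain; series mostly up to about 38 µM.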 A digest of the protocol:
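WT MEFs (Tsc2-/-, p53-/- stably re-expressing WT Tsc2) in DMEM + 10% FBS received compounds 24 hrs after plating, for 24 hrs at 37 degree Celsius. Fixed cells stained with Alexa-488 anti-phospho-rpS6 Ser235/236 and propidium iodide; laser-scanning cytometry read-out.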

A short description of experiment [13]: Validation screen for inhibitors of Lassa infection (AID 463096; calls by dose curve).
A short description of experiment [14]: Validation screen for small molecules that induce DNA re-replication in MCF 10A normal breast cells (AID 463097). Note: nearly all actives have a fitted effect of over 60% in size. A digest of the protocol:
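Readout: Hoechst nuclear fluorescence intensity, 405 ex / 500-530 em, by scanning plate imager; re-replication scored as increase in nuclei with elevated DNA content. Cells exposed to compound 48 hr, 37 C, 5% CO2 beforehand.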

Experiment [15] deals with DNA repair nuclease/redox regulator APEX1 (Homo sapiens) (UniProt P27695). The experiment can be described thus: qHTS Validation Assay for Inhibitors of the Human Apurinic/apyrimidinic Endonuclease 1 (APE1) (AID 1705;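 note: TAMRA fluorescence gain over two minutes as APE1 cuts a quenched THF abasic duplex; series mostly up to about 57 µM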). Summed up:
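Human APE1 was preincubated with compound for 15 min at room temperature, then 50 nM (final) THF-abasic double-stranded DNA substrate bearing 5'-TAMRA and 3'-BHQ-2 was added. Incision-driven fluorescence rise (ex 525/em 598 nm) was read kinetically.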

The nature of experiment [16]: qHTS for differential inhibitors of proliferation of Plasmodium falciparum line 3D7 (AID 1876). Note: potency is the fitted concentration of half-maximal effect.
The nature of experiment [17]: qHTS for differential inhibitors of proliferation of Plasmodium falciparum line Dd2 (AID 1882). Note: nearly all actives have a fitted effect of over 65% in size. Note: potency is the fitted concentration of half-maximal effect. Conditions: Potency: Plasmodium falciparum Dd2 proliferation inhibition. Summed up: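 Dd2-infected erythrocytes (0.3% parasitemia, 2.5% hematocrit final) incubated with compound 72 h at 37 C, 5% CO2; lysed with saponin/Triton buffer containing SYBR Green I, incubated overnight in the dark, then read by fluorescence (485/535 nm). Normalized to 0.29 uM artemisinin and DMSO.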

For experiment [18], the target named is Ubiquitin carboxyl-terminal hydrolase 2 (Homo sapiens) (UniProt O75604). As to the kind of experiment: qHTS Validation Assay for Inhibitors of Ubiquitin-specific Protease USP2a Using CHOP2 as the Reporter (AID 463106). A digest of the protocol:
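USP2 core (10 nM final) was preincubated with compound 30 min at RT in pH 8.0 Tris/CaCl2/beta-ME/CHAPS buffer. Ub-CHOP2 and reporter substrate (25 nM final each) were then added, with fluorescence (Ex 485/Em 531) read after 60 min. Data were normalized to NEM full inhibition and fitted to concentration-response curves.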

Experiment [19] can be described thus: qHTS for differential inhibitors of proliferation of Plasmodium falciparum line HB3 (AID 1886).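 Note: parasites grown with compound for 72 h before SYBR Green readout.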 Note: potency is the fitted concentration of half-maximal effect. Conditions: Potency: Plasmodium falciparum HB3 proliferation inhibition.

Sequence of Ferritin light chain (Equus caballus) (P02791 2-175 limits assumed): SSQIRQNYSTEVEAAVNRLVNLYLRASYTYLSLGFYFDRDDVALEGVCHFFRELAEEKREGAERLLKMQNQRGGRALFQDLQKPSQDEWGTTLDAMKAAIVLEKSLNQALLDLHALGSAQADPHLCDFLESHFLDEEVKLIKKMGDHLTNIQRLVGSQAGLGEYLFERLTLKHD
Sequence of Ubiquitin carboxyl-terminal hydrolase 2 (Homo sapiens) (O75604 whole entry, looked up): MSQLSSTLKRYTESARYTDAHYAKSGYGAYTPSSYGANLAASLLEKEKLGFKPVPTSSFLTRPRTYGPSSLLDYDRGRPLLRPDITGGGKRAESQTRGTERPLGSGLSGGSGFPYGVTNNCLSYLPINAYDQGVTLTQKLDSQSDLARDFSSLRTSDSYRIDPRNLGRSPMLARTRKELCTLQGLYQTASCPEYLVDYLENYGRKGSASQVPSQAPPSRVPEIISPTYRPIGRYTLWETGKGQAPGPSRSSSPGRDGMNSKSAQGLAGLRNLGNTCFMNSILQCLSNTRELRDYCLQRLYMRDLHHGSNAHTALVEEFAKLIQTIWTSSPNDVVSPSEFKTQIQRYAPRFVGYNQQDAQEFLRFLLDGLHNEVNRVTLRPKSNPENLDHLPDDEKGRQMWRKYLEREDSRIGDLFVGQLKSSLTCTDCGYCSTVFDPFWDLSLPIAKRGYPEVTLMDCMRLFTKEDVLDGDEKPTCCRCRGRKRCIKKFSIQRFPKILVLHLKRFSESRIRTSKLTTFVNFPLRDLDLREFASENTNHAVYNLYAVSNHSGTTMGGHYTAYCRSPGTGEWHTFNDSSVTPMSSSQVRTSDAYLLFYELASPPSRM
Sequence of ATP-dependent DNA helicase Q1 (Homo sapiens) (P46063 whole entry, looked up): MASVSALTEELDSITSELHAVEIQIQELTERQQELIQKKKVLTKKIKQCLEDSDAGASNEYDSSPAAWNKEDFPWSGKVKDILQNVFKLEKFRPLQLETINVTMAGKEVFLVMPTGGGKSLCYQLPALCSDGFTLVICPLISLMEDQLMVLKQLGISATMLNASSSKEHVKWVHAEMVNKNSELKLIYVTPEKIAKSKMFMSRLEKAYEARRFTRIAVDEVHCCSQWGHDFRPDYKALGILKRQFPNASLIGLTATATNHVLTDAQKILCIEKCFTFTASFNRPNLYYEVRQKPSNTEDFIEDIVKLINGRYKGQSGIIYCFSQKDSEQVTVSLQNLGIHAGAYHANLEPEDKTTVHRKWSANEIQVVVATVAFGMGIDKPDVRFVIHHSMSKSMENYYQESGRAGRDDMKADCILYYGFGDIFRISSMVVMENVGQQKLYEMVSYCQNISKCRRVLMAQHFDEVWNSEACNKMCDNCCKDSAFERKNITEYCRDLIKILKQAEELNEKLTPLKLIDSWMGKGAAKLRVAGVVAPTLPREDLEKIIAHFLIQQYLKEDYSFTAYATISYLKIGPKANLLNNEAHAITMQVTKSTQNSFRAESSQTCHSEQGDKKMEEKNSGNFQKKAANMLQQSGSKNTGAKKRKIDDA
Sequence of DNA repair nuclease/redox regulator APEX1 (Homo sapiens) (P27695 whole entry, looked up): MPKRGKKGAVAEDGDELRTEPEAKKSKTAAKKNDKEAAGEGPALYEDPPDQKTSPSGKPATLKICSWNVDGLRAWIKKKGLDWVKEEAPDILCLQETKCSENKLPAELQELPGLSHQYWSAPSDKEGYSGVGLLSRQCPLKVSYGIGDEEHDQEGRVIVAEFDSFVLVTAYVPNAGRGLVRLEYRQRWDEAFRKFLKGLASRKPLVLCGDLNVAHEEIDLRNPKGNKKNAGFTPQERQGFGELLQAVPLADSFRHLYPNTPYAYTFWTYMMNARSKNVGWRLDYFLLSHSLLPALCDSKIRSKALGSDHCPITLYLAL

Take `C[C@]12CCC3C(CC[C@H]4C[C@H](O)CC[C@]34C)C1CC[C@@H]2C(=O)CO` (some centres undefined): the Potency result in [1], in experiment [2], in [9], in experiment [10], in [11] and in [12] was “inactive” each time. Moreover, the Potency result in experiment [13] and in experiment [14] was “inactive” each time. In addition, the Potency in experiment [3] was 7.94 µM (active); in [4], 14.1 µM (active); in experiment [5] it was 8.91 µM (active); in experiment [6] it was 10 µM (active). Besides, the call in experiment [7] and in [8] was inactive.

Consider `CN1C2CCC1CC(OC(=O)c1cc(Cl)cc(Cl)c1)C2` (centres undefined), for which the Potency entry in experiment [15], in experiment [1], in experiment [2], in experiment [17], in [9] and in experiment [10] was “inactive” each time. The Potency result in experiment [11], in [13] and in [18] was “inactive” throughout. Moreover, the Potency is 6.31 µM (active) in experiment [3], 12.6 µM (active) in [4], 10 µM (active) in experiment [16] and 8.91 µM (active) in experiment [6]. In addition, the result in [7] and in [8] was inactive.

Take `c1ccc2sc(C3(N4CCCCC4)CCCCC3)cc2c1`: the Potency result in [1], in [2], in [9], in experiment [10], in [11] and in [12] was “inactive” throughout. For the same compound, the Potency result in experiment [13] and in experiment [14] was “inactive” throughout. For the same compound, the Potency in experiment [3] is 10 µM (active); in [4] it was 11.2 µM (active); in experiment [16], 11.2 µM (active); in experiment [5], 10 µM (active); in experiment [6] it was 7.94 µM (active); in experiment [19] it was 11.2 µM (active). Besides, the call in experiment [7] and in experiment [8] was inactive.

Consider `C=CCN1CC[C@]23CCCCC2[C@H]1Cc1ccc(O)cc13` (some centres undefined), for which the Potency entry in [1], in experiment [2], in [16], in experiment [5], in experiment [19] and in experiment [9] was “inactive” throughout. Also, the Potency result in experiment [10], in experiment [11], in experiment [12], in experiment [13] and in experiment [14] was “inactive” each time. The figures for the Potency in [3], in experiment [4] and in experiment [6] were 11.2 µM (active), 11.2 µM (active) and 7.08 µM (active), respectively. Also, the call in [7] and in [8] was inactive.

Consider `c1ccc(CCCN2CCN(CCOC(c3ccccc3)c3ccccc3)CC2)cc1`, for which the Potency entry in [1], in experiment [2], in [9], in [10] and in experiment [18] was “inactive” each time. In addition, the Potency in experiment [3] is 4.47 µM (active); in experiment [4] it was 7.08 µM (active); in experiment [16], 11.2 µM (active); in experiment [5] it was 10 µM (active); in [17], 8.91 µM (active); in [6], 3.16 µM (active). Also, the Potency in experiment [19] was 7.94 µM (active). Further, the outcome in [8] was inactive.

For `COc1cc(C(O)CN)ccc1O` (centres undefined), the Potency entry in [1], in [2], in experiment [3], in experiment [4], in experiment [16] and in experiment [5] was “inactive” each time. Further, the Potency entry in experiment [17], in experiment [6], in [19], in [9], in experiment [10] and in experiment [11] was “inactive” each time. The Potency result in experiment [12], in experiment [13] and in experiment [14] was “inactive” throughout. Further, the call in experiment [7] and in [8] was inactive.

For `NC(CP(=O)(O)O)C(=O)O` (centres undefined), the Potency result in experiment [1], in experiment [2], in experiment [3], in experiment [4], in experiment [16] and in [5] was “inactive” throughout. For the same compound, the Potency entry in experiment [17], in experiment [6], in experiment [19], in experiment [9], in experiment [10] and in experiment [11] was “inactive” in each case. Also, the Potency result in experiment [12], in experiment [13], in experiment [14] and in [18] was “inactive” in each case. Moreover, the compound was called inactive in experiment [7] and in experiment [8].
